Assay results published in PubChem BioAssay (EPA / NIEHS).
Activity calls are given as the source filed them. The calls were made as follows: active = hit-call score of the fitted dose curve at least 0.9, where 1 is the maximum; inactive = score below 0.9.

What was measured:
Conditions in all cases: mRNA level, 48 h; actives raise or lower the signal
[1] = read-out: Peroxisomal acyl-coenzyme A oxidase 1 (ACOX1) gene, ACOX1 (gene 51); test: LTEA_HepaRG_ACOX1: Life Technologies and Expression Analysis (LTEA) Assay for Peroxisomal acyl-coenzyme A oxidase 1 (ACOX1) gene using HepaRG (AID 2283467)
Procedure, shortened: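 HepaRG cells, plated 48 h then switched to serum-free induction medium, were exposed in duplicate for 48 h to 8-point half-log concentrations up to 100 uM in 0.5% DMSO. ACOX1 mRNA was measured by qRT-PCR, normalized to ACTB/GAPDH/POLR2A, and fitted bidirectionally versus DMSO.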

[2] = read-out: Bcl-2 (BAD) gene, BAD (gene 572); test: LTEA_HepaRG_BAD: Life Technologies and Expression Analysis (LTEA) Assay for Bcl-2 (BAD) gene using HepaRG (AID 2283469)
Procedure, shortened: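 Differentiated HepaRG cells were exposed in duplicate in 0.5% DMSO for 48 h to eight-point half-log concentrations up to 100 uM. BAD mRNA was measured by Fluidigm TaqMan qRT-PCR, normalized to ACTB, GAPDH and POLR2A, and fitted bidirectionally against DMSO.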

[3] = read-out: Bcl-2 (BAX) gene, BAX (gene 581); test: LTEA_HepaRG_BAX: Life Technologies and Expression Analysis (LTEA) Assay for Bcl-2 (BAX) gene using HepaRG (AID 2283470)
Procedure, shortened: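 Differentiated HepaRG cells exposed 48 h in serum-free induction medium, eight half-log concentrations from 100 uM, in duplicate, 0.5% DMSO vehicle. BAX mRNA by TaqMan qRT-PCR, normalised to ACTB, GAPDH and POLR2A.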

[4] = read-out: adenosine kinase (ADK) gene, ADK (gene 132); test: LTEA_HepaRG_ADK: Life Technologies and Expression Analysis (LTEA) Assay for adenosine kinase (ADK) gene using HepaRG (AID 2283471)
Procedure, shortened: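 Following 48 h exposure of HepaRG cells in 0.5% DMSO (top concentration 100 uM, duplicate wells), ADK mRNA induction or suppression was measured by qRT-PCR, normalised to ACTB/GAPDH/POLR2A, and fitted bidirectionally relative to vehicle.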

[5] = read-out: Alpha-fetoprotein (AFP) gene, AFP (gene 174); test: LTEA_HepaRG_AFP: Life Technologies and Expression Analysis (LTEA) Assay for Alpha-fetoprotein (AFP) gene using HepaRG (AID 2283472)
Procedure, shortened: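 Differentiated human HepaRG cells exposed 48 h in serum-free induction medium, 8-point half-log series from 100 uM in 0.5% DMSO, duplicate. AFP mRNA by qRT-PCR, normalized to ACTB, GAPDH, POLR2A; bidirectional fit vs DMSO.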

BCL2L11 (gene 10018) = test: LTEA_HepaRG_BCL2L11: Life Technologies and Expression Analysis (LTEA) Assay for Bcl-2 (BCL2L11) gene using HepaRG (AID 2283473)
Procedure, shortened: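 Human hepatic HepaRG cultures are treated 48 h with test chemicals (maximum 100 uM, 0.5% DMSO vehicle). Expression of BCL2L11 is measured by qRT-PCR against ACTB, GAPDH and POLR2A, with activity in either direction scored relative to vehicle.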

[6] = read-out: Apolipoprotein A-V (APOA5) gene, APOA5 (gene 116519); test: LTEA_HepaRG_APOA5: Life Technologies and Expression Analysis (LTEA) Assay for Apolipoprotein A-V (APOA5) gene using HepaRG (AID 2283474)
Procedure, shortened: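 Concentration-response of APOA5 expression in HepaRG: eight half-log doses to 100 uM, 48 h, qRT-PCR normalized to ACTB/GAPDH/POLR2A, bidirectional fitting with 0.5% DMSO as baseline.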

[7] = read-out: Apoptosis regulator Bcl-2 (Homo sapiens) (UniProt P10415); test: LTEA_HepaRG_BCL2: Life Technologies and Expression Analysis (LTEA) Assay for Bcl-2 gene using HepaRG (AID 2283475)
Procedure, shortened: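 Differentiated human HepaRG cells in serum-free induction medium exposed 48 h, in duplicate, to 8-point half-log series from 100 uM in 0.5% DMSO. BCL2 mRNA by qRT-PCR (TaqMan/Fluidigm), normalized to ACTB, GAPDH, POLR2A; bidirectional fit against DMSO.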

[8] = read-out: Bcl-2 (BID) gene, BID (gene 637); test: LTEA_HepaRG_BID: Life Technologies and Expression Analysis (LTEA) Assay for Bcl-2 (BID) gene using HepaRG (AID 2283476)
Procedure, shortened: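 Gene expression by qRT-PCR in HepaRG cells after 48 h exposure, duplicate wells, eight half-log concentrations topping at 100 uM in 0.5% DMSO. Normalized to ACTB, GAPDH, POLR2A; bidirectional fitting relative to DMSO.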

Caspase-3 (Homo sapiens) = Caspase-3 (Homo sapiens) (UniProt P42574); test: LTEA_HepaRG_CASP3: Life Technologies and Expression Analysis (LTEA) Assay for cysteine-aspartic acid protease (CASP3) using HepaRG (AID 2283477)
Caspase-3 (Homo sapiens), sequence (P42574 whole entry, looked up): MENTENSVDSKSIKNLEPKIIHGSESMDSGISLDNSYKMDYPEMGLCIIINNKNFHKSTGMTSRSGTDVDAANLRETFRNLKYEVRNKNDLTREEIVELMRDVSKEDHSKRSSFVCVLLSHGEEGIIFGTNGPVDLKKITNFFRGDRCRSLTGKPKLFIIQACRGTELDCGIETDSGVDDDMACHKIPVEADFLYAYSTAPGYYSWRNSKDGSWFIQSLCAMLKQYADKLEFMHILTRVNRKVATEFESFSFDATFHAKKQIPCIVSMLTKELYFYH
Procedure, shortened: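 Transcript-level assay: CASP3 mRNA in human HepaRG after 48 h treatment, eight half-log concentrations from 100 uM in 0.5% DMSO, quantified by qRT-PCR.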

[9] = read-out: Cytochrome P450 (CYP1A2), CYP1A2 (gene 1544); test: LTEA_HepaRG_CYP1A2: Life Technologies and Expression Analysis (LTEA) Assay for Cytochrome P450 (CYP1A2) using HepaRG (AID 2283479)
Procedure, shortened: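 In duplicate wells, HepaRG cultures maintained in 0.5% DMSO were treated 48 h across an 8-point, half-log series topping at 100 uM; phenobarbital (1 mM) served as induction control. Expression was read by qRT-PCR.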

[10] = read-out: cysteine-aspartic acid protease (CASP8), CASP8 (gene 841); test: LTEA_HepaRG_CASP8: Life Technologies and Expression Analysis (LTEA) Assay for cysteine-aspartic acid protease (CASP8) using HepaRG (AID 2283480)
Procedure, shortened: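 Differentiated HepaRG cells in serum-free induction medium, 48 h exposure, eight-point half-log series from 100 uM in 0.5% DMSO, duplicates. CASP8 mRNA by qRT-PCR, normalized to ACTB, GAPDH, POLR2A; bidirectional fit versus DMSO.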

[11] = read-out: Cytochrome P450 2C19 (Homo sapiens) (UniProt P33261); test: LTEA_HepaRG_CYP2C19: Life Technologies and Expression Analysis (LTEA) Assay for CYP2C19 using HepaRG (AID 2283482)
Procedure, shortened: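 Endpoint: CYP2C19 mRNA change, bidirectional fit vs 0.5% DMSO. Cells: HepaRG, 48 h exposure, eight-point series topping at 100 uM. Quantitation: qRT-PCR normalized to ACTB, GAPDH, POLR2A.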

CYP2C8 (gene 1558) = test: LTEA_HepaRG_CYP2C8: Life Technologies and Expression Analysis (LTEA) Assay for CYP2C8 using HepaRG (AID 2283483)
Procedure, shortened: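 Differentiated HepaRG cells in serum-free induction medium exposed 48 h in duplicate to 8 half-log concentrations from 100 uM in 0.5% DMSO. CYP2C8 mRNA by qRT-PCR normalized to ACTB, GAPDH, POLR2A; bidirectional fit versus DMSO.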

CYP2C9 (gene 1559) = test: LTEA_HepaRG_CYP2C9: Life Technologies and Expression Analysis (LTEA) Assay for CYP2C9 using HepaRG (AID 2283484)
Procedure, shortened: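 Differentiated human HepaRG cells in serum-free induction medium were exposed 48 h to chemicals in 8-point half-log series from 100 uM (0.5% DMSO), in duplicate. CYP2C9 mRNA was measured by qRT-PCR, normalized to ACTB/GAPDH/POLR2A, with bidirectional fitting versus DMSO.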

CYP2E1 (gene 1571) = test: LTEA_HepaRG_CYP2E1: Life Technologies and Expression Analysis (LTEA) Assay for CYP2E1 using HepaRG (AID 2283485)
Procedure, shortened: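 HepaRG cells, plated 48 h, then exposed 48 h in serum-free induction medium to eight half-log concentrations from 100 uM in 0.5% DMSO, duplicate. CYP2E1 mRNA by qRT-PCR, normalized to ACTB/GAPDH/POLR2A; bidirectional fit versus DMSO.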

CYP4A11 (gene 1579) = test: LTEA_HepaRG_CYP4A11: Life Technologies and Expression Analysis (LTEA) Assay for CYP4A11 using HepaRG (AID 2283486)
Procedure, shortened: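 Human hepatic HepaRG cultures receive duplicate 48 h exposures across a concentration-response series topping at 100 uM. Expression changes in CYP4A11 are measured by qRT-PCR relative to DMSO controls.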

[12] = read-out: Cytochrome P450 (CYP24A1), CYP24A1 (gene 1591); test: LTEA_HepaRG_CYP24A1: Life Technologies and Expression Analysis (LTEA) Assay for Cytochrome P450 (CYP24A1) using HepaRG (AID 2283478)
Procedure, shortened: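 Gene expression of CYP24A1 by TaqMan qRT-PCR in HepaRG after 48 h treatment, highest concentration 100 uM; activity fitted in both directions relative to DMSO vehicle.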

[13] = read-out: Cytochrome P450 (CYP2B6), CYP2B6 (gene 1555); test: LTEA_HepaRG_CYP2B6: Life Technologies and Expression Analysis (LTEA) Assay for Cytochrome P450 (CYP2B6) using HepaRG (AID 2283481)
Procedure, shortened: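 Human HepaRG, 48 h dosing, 0.5% DMSO vehicle, top dose 100 uM. CYP2B6 transcript by qRT-PCR, housekeeping-normalized, bidirectional curve fit.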

Measured: AC50

Apoptosis regulator Bcl-2 (Homo sapiens), sequence (P10415 whole entry, looked up): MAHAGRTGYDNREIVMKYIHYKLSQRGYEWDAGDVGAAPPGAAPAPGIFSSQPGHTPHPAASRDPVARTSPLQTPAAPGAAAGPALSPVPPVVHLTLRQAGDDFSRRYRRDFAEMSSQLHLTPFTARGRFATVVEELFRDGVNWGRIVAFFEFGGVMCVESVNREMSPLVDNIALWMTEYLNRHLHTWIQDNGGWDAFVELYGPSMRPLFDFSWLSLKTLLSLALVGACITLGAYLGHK
Cytochrome P450 2C19 (Homo sapiens), sequence (P33261 whole entry, looked up): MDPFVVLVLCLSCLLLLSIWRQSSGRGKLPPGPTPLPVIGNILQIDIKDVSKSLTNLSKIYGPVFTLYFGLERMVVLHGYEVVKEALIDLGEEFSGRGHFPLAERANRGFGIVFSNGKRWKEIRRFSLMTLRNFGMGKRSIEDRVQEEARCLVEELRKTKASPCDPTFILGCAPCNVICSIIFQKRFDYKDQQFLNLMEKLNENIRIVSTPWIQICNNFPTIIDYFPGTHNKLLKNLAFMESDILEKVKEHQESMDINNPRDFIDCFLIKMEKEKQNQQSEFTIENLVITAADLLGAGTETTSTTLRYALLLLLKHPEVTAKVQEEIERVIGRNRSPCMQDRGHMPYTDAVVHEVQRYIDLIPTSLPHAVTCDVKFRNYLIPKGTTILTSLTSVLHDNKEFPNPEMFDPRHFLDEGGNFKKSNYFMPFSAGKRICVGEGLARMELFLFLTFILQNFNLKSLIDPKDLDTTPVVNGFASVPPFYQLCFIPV

Cc1oc(-c2ccccc2)nc1CCOc1cccc2c1ccn2CCC(=O)O
inactive: [2] | [4] | [8] | Caspase-3 (Homo sapiens) | [9]
active: [1] 0.106 µM | [3] 50 µM | [5] 80.8 µM | BCL2L11 (gene 10018) 14.1 µM | [6] 80.7 µM | [7] 86.3 µM | [10] 50 µM | [11] 83.4 µM | CYP2C8 (gene 1558) 80.5 µM | CYP2C9 (gene 1559) 77.9 µM | CYP2E1 (gene 1571) 62.6 µM | CYP4A11 (gene 1579) 85.9 µM

CCCCCCCCCCCCCCCC
active: [9] 50 µM
inactive: [1] | [2] | [3] | [4] | [5] | BCL2L11 (gene 10018) | [6] | [7] | [8] | Caspase-3 (Homo sapiens) | [10] | [11] | CYP2C8 (gene 1558) | CYP2C9 (gene 1559) | CYP2E1 (gene 1571) | CYP4A11 (gene 1579)

CCCCCCCCCCCCCCCCCC(=O)O
inactive: [1] | [2] | [3] | [4] | [5] | BCL2L11 (gene 10018) | [6] | [7] | Caspase-3 (Homo sapiens) | [12] | [9] | [10] | [13] | [11] | CYP2C8 (gene 1558) | CYP2C9 (gene 1559) | CYP2E1 (gene 1571) | CYP4A11 (gene 1579)

Cc1ccccc1Cl
inactive: [1] | [2] | [3] | [4] | [5] | BCL2L11 (gene 10018) | [6] | [7] | Caspase-3 (Homo sapiens) | [12] | [9] | [10] | [13] | [11] | CYP2C8 (gene 1558) | CYP2C9 (gene 1559) | CYP2E1 (gene 1571) | CYP4A11 (gene 1579)

CC=Cc1ccc(O)c(OC)c1
inactive: [1] | [2] | [3] | [4] | [5] | BCL2L11 (gene 10018) | [6] | [7] | [8] | Caspase-3 (Homo sapiens) | [9] | [10] | [11] | CYP2C8 (gene 1558) | CYP2C9 (gene 1559) | CYP2E1 (gene 1571) | CYP4A11 (gene 1579)

CCOc1ccc2c(c1)C(C)=CC(C)(C)N2
inactive: [1] | [2] | [3] | [4] | [6] | [7] | Caspase-3 (Homo sapiens) | [10] | CYP2C8 (gene 1558) | CYP2C9 (gene 1559) | CYP4A11 (gene 1579)
active: [5] 50 µM | BCL2L11 (gene 10018) 9.92 µM | [9] 13 µM | [13] 0.551 µM | CYP2E1 (gene 1571) 30 µM

O=c1c(O)c(-c2ccc(O)c(O)c2)oc2cc(O)cc(O)c12
inactive: [1] | [2] | [3] | [4] | BCL2L11 (gene 10018) | [6] | [7] | Caspase-3 (Homo sapiens) | [12] | [10] | [11] | CYP2C8 (gene 1558) | CYP2C9 (gene 1559) | CYP2E1 (gene 1571)
active: [5] 79 µM | [9] 0.806 µM | CYP4A11 (gene 1579) 50 µM

Nc1ccc2c(c1)C(=O)c1ccccc1C2=O
inactive: [1] | [2] | [4] | BCL2L11 (gene 10018) | [7] | [8] | Caspase-3 (Homo sapiens) | [10] | [11]
active: [3] 15 µM | [5] 22.8 µM | [6] 5.42 µM | [9] 4.96 µM | CYP2C8 (gene 1558) 3.97 µM | CYP2C9 (gene 1559) 1.04 µM | CYP2E1 (gene 1571) 14.3 µM | CYP4A11 (gene 1579) 29 µM
